The panel holds about 83,000 compounds, 20% with a hit somewhere; the sample as a whole holds those more often.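 Method: cells in 96-well plates; compound added at one concentration; 48 h incubation; percent growth measured; values under 10 scored active.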 A number with no mark means an inactive call. Calls of active or inactive are those of the source.
Key:
Assay in all cases: NCI-60 one-dose screen, 48 h (100 = growth as untreated, 0 = no growth, -100 = all killed)
Details in all cases: 10 µM unless noted
[1] = tested on: NCI-H23 lung
[2] = tested on: NCI-H226 lung
[3] = tested on: NCI-H322M lung
[4] = tested on: HOP-62 NSCLC
[5] = tested on: NCI-H460 lung
[6] = tested on: HOP-92 NSCLC
[7] = tested on: NCI-H522 lung
[8] = tested on: A549/ATCC NSCLC
[9] = tested on: 786-0 renal
[10] = tested on: COLO 205 colon
[11] = tested on: DU-145 prostate
[12] = tested on: K-562 leukemia
[13] = tested on: MALME-3M melanoma
[14] = tested on: MDA-MB-231 breast
[15] = tested on: SF-268 CNS
[16] = tested on: SF-295 CNS
[17] = tested on: SF-539 CNS
[18] = tested on: M14 melanoma
[19] = tested on: RXF 393 renal

Structure (SMILES) | growth [1] | growth [2] | growth [3] | growth [4] | growth [5] | growth [6] | growth [7] | growth [8] | growth [9] | growth [10] | growth [11] | growth [12] | growth [13] | growth [14] | growth [15] | growth [16] | growth [17] | growth [18] | growth [19]
COc1c(C(NC(=O)c2ccccc2)c2sccc2C)cc(Cl)c2cccnc12 (centres undefined) | 100% | 89.1% | 99.8% | 88.2% | 106% | 104% | 72.4% | 75.7% | 98.9% | 121% | 108% | 105% | 108% | 88.4% | 100% | 103% | 106% | 103% | –
CC(=O)Oc1ccccc1C(=O)N=C1[Se]CCN1C(=O)c1ccccc1OC(C)=O | 0.294% (active) | -48.4% (active) | -21.7% (active) | -48.1% (active) | -7.43% (active) | -72.4% (active) | -6.48% (active) | -52.6% (active) | -95.8% (active) | -26.9% (active) | -44.2% (active) | 8.83% (active) | – | -22.2% (active) | -77.1% (active) | -67.6% (active) | -79.4% (active) | -57.7% (active) | -72.5% (active)
Nc1c2c(c(O)c3c1=C(CO)C=N3)=NCCS2=O (centres undefined) | -33.4% (active) | -52.2% (active) | -95.1% (active) | -52.7% (active) | -61.7% (active) | -54.3% (active) | -46.9% (active) | -42.4% (active) | 36.1% | -75.1% (active) | -95.1% (active) | -7.83% (active) | -97.8% (active) | 1.89% (active) | -38.2% (active) | -95.8% (active) | -88.8% (active) | -85.2% (active) | –
COc1cnc2c(c1)C(=O)c1c-2n(CCCn2ccnc2)c(=O)c2cc(Cl)ccc12 | -1.2% (active) | 6.75% (active) | 22.4% | -16.7% (active) | 1.24% (active) | 31.8% | 12.3% | 17.4% | -17.9% (active) | 11.1% | 2.01% (active) | 5.92% (active) | – | 55.2% | 21.9% | 0.124% (active) | -11.6% (active) | -2.18% (active) | -33.6% (active)
C=CC[n+]1c(/C=C2\Sc3ccccc3N2C)sc(-c2ccccc2)c1-c1ccccc1 | 0.426% (active) | 10.3% | 24.2% | 17.8% | 8.83% (active) | -12.5% (active) | -7.57% (active) | 14.2% | 16.8% | -30.2% (active) | 23.4% | 7.28% (active) | 4.72% (active) | 31.4% | 32.9% | -17.1% (active) | 20.3% | 19.7% | –
Cc1nn(-c2nc3ccccc3[nH]2)c2c1C(c1ccc(O)cc1)CC(=O)N2 (centres undefined) | 74.9% | 96.9% | 104% | 93.1% | 57.4% | 99.3% | 52% | 61.3% | 115% | 103% | 99.5% | 97.8% | 100% | 71.9% | 74% | -16.2% (active) | 95.4% | 72% | –
O=C(N/N=C/c1ccc(Cl)cc1)c1cc(-c2cc3ccccc3o2)nn1-c1ccccc1 | 92% | 91.3% | 96.7% | 97.3% | 106% | -16.5% (active) | 77.9% | 97.9% | 95.1% | 96.1% | 87% | 91.1% | 105% | 92.5% | 108% | 107% | 84.9% | 99.3% | –
COc1ccc(OC)c(NC2=C(SCCc3ccccc3)C(=O)c3ccccc3C2=O)c1 | 45.2% | 78.8% | 89.7% | 97.8% | 91.6% | 77.8% | 73% | 87.2% | 100% | 95.6% | 92.2% | 91.2% | 90.8% | 62.8% | 84.6% | 92.2% | 85.7% | 83.3% | –
